An excerpt weighted towards active compounds, which were near 11% of everything screened.
HP1b chromo inh – HTS for Inhibitors of HP1-beta Chromodomain Interactions with Methylated Histone Tails | AlphaScreen HP1-beta / biotin-H3K9me3 peptide binding | Potency, µM (series often up to 114 µM), inactives show top-dose activity change, negative = inhibition, usual class: inhibitors | actives 0.56% (n = 390,000); note: potency is the fitted concentration of half-maximal effect; nearly all actives have a fitted effect of over 70% in size
Target sequence (P83916 whole entry, looked up): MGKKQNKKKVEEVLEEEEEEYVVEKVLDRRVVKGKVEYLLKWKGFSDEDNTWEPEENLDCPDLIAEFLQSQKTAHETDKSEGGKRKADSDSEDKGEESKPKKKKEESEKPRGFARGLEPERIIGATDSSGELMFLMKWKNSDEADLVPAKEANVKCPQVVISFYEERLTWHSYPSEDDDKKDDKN
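Compound inhibition of the preformed complex between 50 nM HP1-beta and 50 nM biotinylated H3K9me3 peptide was read by AlphaScreen. Buffer was PBS pH 7.4 with 0.01% Tween-20. Incubations ran 30 min at room temperature, with 10 ug/mL donor/acceptor beads.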
BAZ2B inh – qHTS Assay for Inhibitors of BAZ2B | AlphaScreen BAZ2B-H3K14Ac peptide displacement | actives 4.4% (n = 360,000) | AID 504333, 2011 | Potency, µM (doses to about 114 µM), inactives show top-dose activity change, negative = inhibition, hits mostly inhibitors | Bromodomain adjacent to zinc finger domain protein 2B (Homo sapiens), Q9UIF8; note: potency is the fitted concentration of half-maximal effect; % is set by controls: 0 for no effect and ±100 for the full control effect; nearly all actives have a fitted effect of over 60% in size
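AlphaScreen displacement of biotin-H3(5-23)K14Ac peptide (50 nM final) from BAZ2B (50 nM final) in PBS pH 7.4, 0.01% Tween-20; complex preformed 30 min RT, then compounds (top 110 uM) 30 min RT, beads 20 min dark.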
G9a block – qHTS Assay for Inhibitors of Histone Lysine Methyltransferase G9a; Histone-lysine N-methyltransferase EHMT2 (Homo sapiens), Q96KQ7; G9a H3K9 monomethylation, AlphaScreen, 2 h; Potency, µM (top dose mostly 102 µM), inactives show at the top dose activity, negative = inhibition, most hits filed as inhibitors; actives 8.8% (n = 350,000); note: potency is the fitted concentration of half-maximal effect; % is set by controls: 0 for no effect and ±100 for the full control effect; nearly all actives have a fitted effect of over 75% in size
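Using a bead-based AlphaScreen, monomethylated H3K9 product from 2 h room-temperature reactions (G9a 20 nM, peptide 500 nM, SAM 20 uM) was detected with 0.5 ug/mL rabbit anti-H3K9me1 antibody.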
JMJD2A Tudor – qHTS Assay for Inhibitors of JMJD2A-Tudor Domain; AlphaScreen JMJD2A-Tudor / H3K4me3 peptide binding; Potency, µM (top dose mostly 114 µM), for the others: at the top dose activity change, negative = inhibition, most hits filed as inhibitors; actives 4.4% (n = 390,000); AID 504339, 2011; note: potency is the fitted concentration of half-maximal effect; % is set by controls: 0 for no effect and ±100 for the full control effect; nearly all actives have a fitted effect of over 50% in size
L3MBTL1 block – qHTS Assay for the Inhibitors of L3MBTL1 | Potency, µM (highest dose often 57.1 µM), without a hit: at the top dose activity, negative = inhibition, actives largely listed as inhibitors | AID 485360, 2010 | AlphaScreen L3MBTL1–H3K9me1 peptide binding | Lethal(3)malignant brain tumor-like protein 1 (Homo sapiens), Q9Y468 | actives 0.66% (n = 230,000); note: potency is the fitted concentration of half-maximal effect; % is set by controls: 0 for no effect and ±100 for the full control effect; nearly all actives have a fitted effect of over 60% in size
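Displacement of a biotinylated histone H3(1-15) peptide monomethylated at Lys9 (75 nM) from L3MBTL1 (50 nM) was measured by AlphaScreen after a 30 min room-temperature compound incubation; cefsulodin titration served as intraplate control.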
PI5P4Ka inh – qHTS for Inhibitors of phosphatidylinositol 5-phosphate 4-kinase (PI5P4K). actives 1.2% (n = 330,000). AID 652105, 2013. max response, %. PI5P4Kalpha enzyme, ADP-Glo luminescence, 60 min; hits give low values. Phosphatidylinositol 5-phosphate 4-kinase type-2 alpha (Homo sapiens), P48426; active = max response of -50% or lower; inconclusive = between -30% and -50%; inactive = -30% or higher; note: value at the top dose of about 77 µM; % is set by controls: 0 for no effect and ±100 for the full control effect
Target sequence (P48426 whole entry, looked up): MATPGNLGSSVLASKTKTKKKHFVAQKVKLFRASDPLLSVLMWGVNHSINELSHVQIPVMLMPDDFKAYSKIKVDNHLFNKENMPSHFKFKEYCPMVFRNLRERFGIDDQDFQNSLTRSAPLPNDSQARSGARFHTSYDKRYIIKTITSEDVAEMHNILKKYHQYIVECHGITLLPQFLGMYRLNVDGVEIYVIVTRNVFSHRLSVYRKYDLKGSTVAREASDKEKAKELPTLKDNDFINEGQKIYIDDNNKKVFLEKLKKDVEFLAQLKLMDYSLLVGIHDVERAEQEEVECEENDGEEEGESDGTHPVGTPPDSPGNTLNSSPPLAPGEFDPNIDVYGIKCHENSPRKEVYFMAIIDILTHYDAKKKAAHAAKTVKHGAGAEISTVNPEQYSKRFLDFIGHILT
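qHTS, 1536-well: enzyme/substrate mix, compound by pin tool, 5 microM ATP final; RT 60 min; ADP-Glo reagents 1 (45 min) then 2 (30 min); luminescence.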
ADP-Glo interf – qHTS for Inhibitors of PI5P4K: ADP-Glo counter assay; ADP-Glo detection counter-screen, luciferase luminescence, no enzyme; 1,100 tested, under 10 active; shares compounds with PI5P4Ka inh; Potency, µM (top dose mostly 76.9 µM), for inactives: at the highest dose activity change, negative = inhibition, hits mostly inhibitors
Numbers without * were called inactive; u = inconclusive; x = no result shown; [ ] = remark or other dose. Unless noted, calls come from the whole dose curve; as a rule, active = well fitted curve in the direction sought with a large enough effect; inconclusive = small, poorly fitted or top-dose-only effect, or another doubt; inactive = no such curve, though single readings can be large; an effect the other way counts as inactive or inconclusive.

SMILES | HP1b chromo inh | BAZ2B inh | G9a block | JMJD2A Tudor | L3MBTL1 block | PI5P4Ka inh | ADP-Glo interf
CCOc1ccccc1-c1nc(-c2ccncc2)no1 | 41% | u | 17%[59 µM] | -1% | x | -8 | x
Fc1ccccc1N1CCN(c2nccn3nc(-c4ccc(Br)cc4)cc23)CC1 | 18% | -19% | -4%[59 µM] | 4% | x | x | x
COc1cc(C(=O)NCCSc2ccccc2)cc(OC)c1OC | 10% | -16% | x | -15% | 22% | -1 | x
COc1ccc(N2CSC3=C(C#N)C(c4ccc(OC)c(OC)c4)CC(=O)N3C2)c(OC)c1 (centres undefined) | u | u | 2.5µM* | 20µM* | x | -53* | -18%
CCC(=O)c1ccc(OCC(=O)N2CCN(S(=O)(=O)c3ccc(Cl)s3)CC2)cc1 | 21% | -38% | -46%[12.7 µM] | -16% | u | -54* | -11%
Cc1ccc(C)c(NC(=O)c2ccc3c(c2)N(Cc2ccc(F)cc2)C(=O)CS3=O)c1 (centres undefined) | 3% | 23% | -31% | -27% | 42% | -58* | 0%
Cc1sc2ncn(CC(=O)N3CCC(C(N)=O)CC3)c(=O)c2c1S(=O)(=O)N1CC(C)CC(C)C1 (centres undefined) | -95% | 3% | -1% | 100µM* | x | -90* | -10%
CCc1ccc(NC(=O)Cn2c(=O)c(-c3ccccc3NC(C)=O)nc3ccccc32)cc1 | 22% | 1% | 5%[59 µM] | -12% | x | x | x
COc1ccc(Cn2c(C)nc([N+](=O)[O-])c2SCC(=O)O)cc1[N+](=O)[O-] | 31% | -15% | -1% | -5% | -6% | 0 | x
c1csc(CNc2nc(-c3ccc4c(c3)OCO4)nc3ccccc23)c1 | x | x | 0%[0.501 µM] | x | x | x | x
CCCc1c(-c2ccc(F)cc2)ncn1Cc1ccccc1OC | x | x | x | x | x | -1 | x
CCN(CC(=O)NC(C)(C)C)Cc1cc(=O)n2c(-c3ccccc3)csc2n1 | -9% | u | -22% | -27% | x | -74* | 3%
Cc1ccc(C)c(NS(=O)(=O)c2ccc3c(c2)n(C)c(=O)n3C)c1 | 15% | 3% | 2%[59 µM] | -18% | x | x | x
CC(=O)Nc1cccc2ccc(O)cc12 | -2% | x | x | -25% | x | -62* | 2%
Cc1nnc2c(NC3CCCC3)nc3ccccc3n12 | 2% | -14% | -4% | -22%[57.1 µM] | 6%[11.4 µM] | -9 | x
O=C(NCc1ccco1)c1ccc(N2CCOCC2)c([N+](=O)[O-])c1 | -4% | -24% | u | -24% | 0% | -15 | x
COCCCNC(=O)c1ccc2c(=O)n(CC3CCCO3)c(=S)[nH]c2c1 (centres undefined) | 10% | u | 1%[12.7 µM] | 20µM* | -13% | -3 | -7%
COc1cccc(CNc2nc(NC(C)C)nc3ccsc23)c1 | x | x | x | x | x | x | 2%
COc1ccc(C2CC(c3ccccc3)Oc3ccc(C(C)(C)C)cc32)cc1 (centres undefined) | 53% | x | x | 1% | x | x | x
OC(c1ccc(Cl)c(F)c1)c1ncc(-c2ccc(Oc3ccccc3)cc2)[nH]1 (centres undefined) | x | x | x | x | x | -57* | -5%
Cn1cc([N+](=O)[O-])c(C(=O)Nc2sc3c(c2C#N)CCC3)n1 | 31% | -30% | 7% | -12% | x | 7 | x
COc1ccccc1CNc1nc(NCc2ccc(C)cc2C)c2sccc2n1 | x | x | x | x | x | x | -6%
Cc1ccc(N2CSC3=C(C#N)C(c4cccs4)CC(=O)N3C2)cc1 (centres undefined) | u | u | 1.4µM* | 32µM* | x | -60* | -3%
O=C(O)c1[nH]c2ccccc2c1C(c1ccccc1)c1c(C(=O)O)[nH]c2ccccc12 | 19% | -33% | -50% | -13% | -9% | -3 | x
Cc1cccc(CNC(=O)C2CCN(c3nnc(-n4c(C)ccc4C)s3)CC2)c1 | -7% | -6% | 3%[59 µM] | -29% | x | x | x
SMILES | HP1b chromo inh | BAZ2B inh | G9a block | JMJD2A Tudor | L3MBTL1 block | PI5P4Ka inh | ADP-Glo interf
COc1ccc(C2CC(=O)Oc3c(C(CCN4CCCC(C)C4)c4cc(OC)c(OC)c(OC)c4)c(OC)cc(OC)c32)cc1 (centres undefined) | 17% | x | x | u | x | x | x
Cc1ccc(CNC(=O)CCCn2c(=O)c3ccccc3n(Cc3ccccc3C)c2=O)cc1 | 38% | -3% | 8%[59 µM] | 2% | x | x | x
Cc1ccc(-n2c(SCC(=O)Nc3ccc4c5c(cccc35)CC4)nc(O)cc2=O)cc1 | 34% | -13% | 13%[59 µM] | -34% | -3% | -51* | 0%
CSCCC(NS(=O)(=O)c1ccc2c(c1)oc(=O)n2C)C(=O)N1CCN(c2cccc(Cl)c2)CC1 (centres undefined) | 14% | -8% | -7%[59 µM] | -14% | x | x | x
C[n+]1nc(Nc2ccccc2)sc1-c1ccc(O)cc1 | 49% | -1% | u | -23% | -3% | -3 | x
Cc1cc(F)ccc1S(=O)(=O)Nc1ccccc1C(=O)Nc1ncn[nH]1 | 119% | 95% | 45%[59 µM] | 38% | 12% | -6 | x
COCCNC(=O)c1cc(-c2ccccc2)sc1N | x | x | x | x | x | -63* | -5%
Clc1ccc(/C=N/Nc2nnc(Cl)c3ccccc23)cc1 | 36% | 12% | 19%[59 µM] | 0% | -4% | x | x
CC(=O)c1cccc(NC(=O)c2cc(-c3ccco3)nc3ccccc23)c1 | -2% | -18% | 50µM* | -25% | x | -51* | 4%
CCN(CC)C(=O)CSc1nc2ccc(NC(=O)CSc3nnc(N)s3)cc2s1 | 17% | -37% | u | -26% | u | -57* | -3%
COCCCNC(=O)c1cc2cc(S(=O)(=O)N3CCCCC3)ccc2n1C | 24%[57 µM] | 2% | 2%[59 µM] | -1% | x | x | x
COc1ccccc1CNc1nc(NCc2ccccc2)nc2ccsc12 | x | x | x | x | x | x | -8%
Cc1cccc(NC(=O)C2CCCN(S(=O)(=O)c3c(C)[nH]c(=O)[nH]c3=O)C2)c1C (centres undefined) | 31% | -17% | -26%[59 µM] | -10% | x | x | x
N#CC1=C(N)NC(SCc2ccc(F)cc2)=C(C#N)C12CCCCC2 | -1% | u | 7%[12.7 µM] | -26% | -15% | -1 | x
Cc1ccc(CNc2ncnc3onc(C)c23)cc1 | 43% | 17%[57.1 µM] | 0%[59 µM] | -17% | x | x | x
COCCn1c(=O)c(-c2ccc(Cl)cc2)nc2cnc(OC)nc21 | x | x | 9%[12.7 µM] | x | x | x | x
CC(=O)Nc1ccc(NC(=O)C(C)OC(=O)CC2CCCC2)cc1 (centres undefined) | 8% | 13% | 10%[12.7 µM] | -10% | 4% | 3 | x
Cc1nc2ccccc2c(=O)n1/N=C/c1ccc(N(C)C)cc1 | 10% | 4% | 26%[59 µM] | -16% | -1% | x | x
COc1ccc(Cl)cc1S(=O)(=O)NCCCn1ccnc1 | 39% | -33% | -12% | -6% | -3% | -23 | -1%
Cc1ccc(CNc2ncnc3ccc(-c4ccoc4C)cc23)o1 | x | x | x | x | x | x | 0%

Screening data as filed in PubChem.
